Among all 190,000 compounds or so, about 4,100 (2.2%) were called active. The sample as a whole holds a higher share of actives than the screen did. Values without a mark were called inactive.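 Rule for the calls: active = thallium flux slope and its plate-corrected score both differing from the plate sample mean at a set confidence after two filtering rounds, in either direction; inactive = the rest.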
Each molecule was assayed against Solute carrier family 12 member 5 (Homo sapiens) (UniProt Q9H2X9) (assay: KCC2 cotransporter modulators, thallium flux, primary screen, cell-based, HEK293 KCC2, FluoZin-2 fluorescence, MLSMR (AID 1456;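 note: slope of fluorescence scaled to starting intensity during 10 to 20 s after thallium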)). Conditions: KCC2 cells, thallium flux FluoZin-2 fluorescence; at 10 µM.
Solute carrier family 12 member 5 (Homo sapiens), sequence (Q9H2X9 whole entry, looked up): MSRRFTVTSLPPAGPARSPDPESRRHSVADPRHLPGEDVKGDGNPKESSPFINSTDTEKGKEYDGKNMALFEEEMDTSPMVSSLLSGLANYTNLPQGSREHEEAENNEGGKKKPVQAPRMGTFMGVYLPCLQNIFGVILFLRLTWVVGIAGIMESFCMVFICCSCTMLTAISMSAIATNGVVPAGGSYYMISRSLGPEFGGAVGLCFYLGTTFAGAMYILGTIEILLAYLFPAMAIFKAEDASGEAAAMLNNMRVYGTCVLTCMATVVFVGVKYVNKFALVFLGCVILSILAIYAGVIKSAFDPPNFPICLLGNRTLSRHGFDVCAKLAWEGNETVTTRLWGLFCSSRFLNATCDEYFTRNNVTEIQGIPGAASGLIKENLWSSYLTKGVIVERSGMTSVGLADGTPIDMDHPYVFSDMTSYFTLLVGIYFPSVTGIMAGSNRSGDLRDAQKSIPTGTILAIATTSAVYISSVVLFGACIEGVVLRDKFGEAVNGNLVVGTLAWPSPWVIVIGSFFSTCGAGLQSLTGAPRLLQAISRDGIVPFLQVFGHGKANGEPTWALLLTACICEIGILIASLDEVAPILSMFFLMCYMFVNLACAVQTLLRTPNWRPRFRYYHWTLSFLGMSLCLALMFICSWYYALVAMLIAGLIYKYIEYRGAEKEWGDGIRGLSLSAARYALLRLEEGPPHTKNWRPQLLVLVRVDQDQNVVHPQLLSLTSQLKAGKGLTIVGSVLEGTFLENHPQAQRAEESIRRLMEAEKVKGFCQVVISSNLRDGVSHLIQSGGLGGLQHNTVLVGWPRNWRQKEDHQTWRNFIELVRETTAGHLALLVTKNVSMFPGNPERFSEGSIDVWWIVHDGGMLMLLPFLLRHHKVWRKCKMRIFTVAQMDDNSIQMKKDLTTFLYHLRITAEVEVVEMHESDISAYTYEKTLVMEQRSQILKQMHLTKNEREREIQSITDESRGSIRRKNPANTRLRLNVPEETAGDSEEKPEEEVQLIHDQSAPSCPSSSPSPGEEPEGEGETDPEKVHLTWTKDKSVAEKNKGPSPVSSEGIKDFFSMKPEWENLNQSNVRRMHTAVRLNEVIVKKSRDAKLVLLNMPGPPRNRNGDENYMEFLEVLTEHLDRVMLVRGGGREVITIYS

Row | Compound | B-score of Tl+ flux slope (higher = more flux/activation; lower = inhibition)
1 | CCOC(=O)C1CCN(CCC(=O)Nc2cccc(C)c2)CC1 | 0.406
2 | O=C(c1ccc(=O)oc1)N1CCC(C(O)(c2ccccc2)c2ccccc2)CC1 | -0.673
3 | NS(=O)(=O)c1ccc(NC(=S)NC(=O)c2cccnc2)cc1 | 1.98 (active)
4 | Cc1cccc(N2CCN(Cc3nc(C4CC4)no3)CC2)n1 | -0.346
5 | c1ccc(-c2nnc3n2NC(c2ccc4c(c2)OCO4)S3)cc1 (centres undefined) | 17.9 (active)
6 | C[C@@H](C(=O)Nc1ccc2ccccc2c1)[C@@H]1C[C@@]1(C)[C@@H](NC(=O)c1cccnc1)c1ccccc1 | -2.53 (active)
7 | Cc1ccc(C)c(NC(=S)NNC(=O)c2csc(C)c2)c1 | 6.59 (active)
8 | CCCCn1c(=S)[nH]c2ccccc2c1=O | 92.1 (active)
9 | CC(=O)c1cccc(S(=O)(=O)N2CCC(n3nnc4cc(F)ccc43)CC2)c1 | -0.212
10 | NS(=O)(=O)c1ccc(NC2=CC(c3ccc(F)cc3)N(c3ccc(S(N)(=O)=O)cc3)C2=O)cc1 (centres undefined) | -4.18
11 | O=C(O)c1ccccc1-c1ccccc1C(=O)Nc1cccc2ccccc12 | -0.144
12 | Cc1ccccc1NC(=O)c1ccccc1 | 0.272
13 | O=C1CC(Cc2ccc(Cl)cc2)C(=O)N1c1cc(Cl)ccn1 (centres undefined) | -1.2
14 | COc1ccc(-c2csc(NC3OC(=O)c4ccccc43)n2)cc1 (centres undefined) | 0.605
15 | O=C(Nc1nncs1)c1ccccc1NS(=O)(=O)c1cccs1 | -1.71
16 | CC1(C)CC(CNCCC(c2ccc(F)cc2)c2ccco2)CCO1 (centres undefined) | -2.25
17 | Cc1c(C(=O)NC(=S)NCc2cccnc2)oc2ccccc12 | 13.6 (active)
18 | Cc1ccc(F)cc1NC(=O)N1CCCN(c2ccc(C(F)(F)F)cn2)CC1 | 0.46
19 | CC(C)C(NC(=O)c1ccc(Cl)cc1)C(=O)O (centres undefined) | 1.28
20 | CCC1(C)Cc2c(sc3nc4n(c(=O)c23)CCCS4)CO1 (centres undefined) | -0.0542
21 | S=c1[nH]nc2c3c4c(sc3ncn12)CCCC4 | 6.7 (active)
22 | O=S(=O)(Nc1ccc(OC(F)(F)F)cc1)c1cccc2nonc12 | -0.299
23 | CC(=O)Nc1cccc(NC(=O)c2c(-c3ccccc3)noc2C)c1 | -0.00829
24 | O=[N+]([O-])c1c(NCCO)cc(Sc2nc3ccccc3s2)c2nonc12 | 5.33 (active)
25 | O=C(Nc1ccc(Cl)cc1)Nc1ccc(C(=O)N2CCOCC2)cc1 | 0.868

Row | Compound | B-score of Tl+ flux slope (higher = more flux/activation; lower = inhibition)
26 | O=C1/C(=C\c2ccsc2)NC(=S)N1c1ccccc1 | 11.5 (active)
27 | Cc1cc(N2CCN(c3ccc(F)cc3)CC2)n2ncnc2n1 | 0.197
28 | O=C(Nc1ccc2oc(-c3ccc4ccccc4c3)nc2c1)c1cccs1 | 0.746
29 | Fc1ccccc1/C=N/n1c(-c2cccnc2)n[nH]c1=S | -0.286
30 | COc1ccccc1-n1cn[nH]c1=S | 0.0347
31 | c1ccc(Nc2n[nH]nc2-c2ccccc2)cc1 | -0.551
32 | Cn1c2ccccc2c2cc(/C=C(\NC(=O)c3ccccc3)C(=O)NCC(=O)O)ccc21 | 0
33 | CCOC(=O)C1CCN(C(=O)Nc2cccc(OC)c2)CC1 | 0.26
34 | CC(=O)N/C(=C\c1ccc(F)cc1)C(=O)NC(Cc1ccccc1)C(=O)O (centres undefined) | 0.0184
35 | O=C(Nc1nc2ccc([N+](=O)[O-])cc2s1)c1ccncc1 | 0.253
36 | CCn1c(-c2ccncc2)n[nH]c1=S | -0.798
37 | Cc1nc(N)sc1N=Nc1c(C)n(C)n(-c2ccccc2)c1=O | 0.0239
38 | CCc1c(C)nc2c(-c3ccccc3)c(C)nn2c1Nc1ccc(NC(C)=O)cc1 | 0.635
39 | COc1ccc(N(Cc2ccccc2)S(=O)(=O)c2cccc(C(=O)O)c2)cc1 | -1.07
40 | COc1ccc(Oc2c(Cl)cnn(-c3ccccc3)c2=O)cc1 | -3.99 (active)
41 | CC(/C=C/c1ccco1)=N/NC(=O)C1COc2ccccc2O1 (centres undefined) | 0.221
42 | c1ccc(C2c3[nH]c4ccccc4c3CCN2Cc2cccn2-c2cccnc2)nc1 (centres undefined) | -1.15
43 | Cc1cc(C)nc(SCc2cn3c(C)cc(C)nc3n2)n1 | -0.647
44 | O=[N+]([O-])C(=c1ccc2c(c1)N1C3=C(CCCC3)CC3CCCCC31N=2)[N+](=O)[O-] (centres undefined) | -0.0507
45 | CNC(=O)c1cc2c(ccc3ccccc32)oc1=N | -0.785
46 | CC(C)(C)c1cc(C(=O)NN)n(Cc2ccc(Cl)cc2Cl)n1 | -0.315
47 | O=C(Nc1ccccc1)Nc1ccc(C(F)(F)F)cn1 | 0.765
48 | CC1(C)C=C2[C@H]3CC[C@@H]4[C@@]5(C)CCC(=O)C(C)(C)[C@@H]5CC[C@@]4(C)[C@]3(C)CC[C@@]2(C(=O)O)CC1 | 5.9 (active)
49 | Cc1ccc(COc2ccc(C(=O)NN)cc2)cc1 | -0.198
